Screening data from PubChem BioAssay.
Shown are actives, neighbours in structure and some others; about 9.2% of the full set was active somewhere.
ELG1 genotox – genotoxicity induction in ELG1-luciferase HEK293T cells. AID 504466. Potency, µM (highest dose often 46 µM), for inactives: at the highest dose activity change, positive = activation, most hits filed as activators. actives 1.3% (n = 330,000). HEK293T ELG1-luciferase reporter, luminescence, 16 h; also: % of control where 0% means no effect; nearly all actives have a fitted effect of over 60% in size
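Quantitative HTS format in 1536-well plates. HEK293T ELG1-luciferase reporter cells receive test compound and are incubated 16 hr at 37 °C, 5% CO2; ONE-Glo added, 30 min room temperature, then luminescence read.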
NPC1 prom act – activates the NPC1 promoter. Huh7 NPC1 promoter luciferase reporter, 24 h. Potency, µM (titrated, usually from 9.22 µM), without a hit: top-dose activation, most hits filed as activators. actives 2.4% (n = 320,000). AID 485313; also: % of control where 0% means no effect; nearly all actives have a fitted effect of over 60% in size
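In 1536-well qHTS, Huh7 cells harboring an NPC1 promoter–luciferase construct received compound for 24 h; activation was quantified by luminescence following luciferase reagent addition.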
SMN2 splice up – enhancers of SMN2 splice variant expression. HEK293 SMN2-luciferase splicing reporter, luminescence, 30-36 h. actives 2.8% (n = 210,000). Potency, µM (highest dose often 46.1 µM), for inactives: at the highest dose activity change, positive = activation, usual class: activators; also: % of control where 0% means no effect; nearly all actives have a fitted effect of over 55% in size
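HEK293 cells carry an SMN2 minigene-luciferase reporter in which exon 7 inclusion puts luciferase in frame. Cells were seeded at 2000 cells/well, attached for 10-12 hours, then exposed to compounds for 30-36 hours at 37C before ONE-Glo luminescence.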
FLuc modulator – inhibits or activates purified firefly luciferase, miR-21 counter-screen; actives 6.9% (n = 360,000); purified FLuc, Km substrates, luminescence inhibition; AID 588342; Potency, µM (titrated, usually from 57.5 µM), for the others: top-dose activity change, negative = inhibition, actives largely listed as inhibitors; P08659;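 also: plate controls were vehicle for no effect and reference inhibitor for full effect; nearly all actives have a fitted effect of over 55% in size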
Target sequence (P08659 whole entry, looked up): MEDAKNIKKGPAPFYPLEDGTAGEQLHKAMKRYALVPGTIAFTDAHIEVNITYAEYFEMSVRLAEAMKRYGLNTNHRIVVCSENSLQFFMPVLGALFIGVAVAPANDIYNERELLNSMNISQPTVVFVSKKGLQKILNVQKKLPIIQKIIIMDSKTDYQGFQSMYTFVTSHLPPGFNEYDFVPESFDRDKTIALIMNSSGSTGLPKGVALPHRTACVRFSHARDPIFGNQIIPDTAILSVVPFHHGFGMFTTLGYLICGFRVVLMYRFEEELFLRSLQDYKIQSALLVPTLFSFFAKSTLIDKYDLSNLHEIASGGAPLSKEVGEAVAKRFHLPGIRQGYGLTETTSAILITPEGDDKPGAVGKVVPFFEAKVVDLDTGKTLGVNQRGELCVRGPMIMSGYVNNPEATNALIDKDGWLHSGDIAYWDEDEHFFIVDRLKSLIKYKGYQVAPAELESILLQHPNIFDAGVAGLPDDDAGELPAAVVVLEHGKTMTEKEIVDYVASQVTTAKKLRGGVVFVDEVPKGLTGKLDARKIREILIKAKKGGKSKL
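Biochemical qHTS of compounds, final roughly 60 µM downward over six points, against 10 nM purified firefly luciferase using Km concentrations of substrates (10 uM D-luciferin, 10 uM ATP) in Tris acetate pH 7.5 buffer; luminescence output.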
Rab9 promoter act – activators of Rab9 promoter. actives 2.8% (n = 320,000). Huh7 Rab9 promoter-luciferase reporter, luminescence, 24 h. AID 485297. Potency, µM (top dose mostly 9.22 µM), without a hit: at the top dose activation, negative = inhibition, most hits filed as activators; also: % of control where 0% means no effect; nearly all actives have a fitted effect of over 60% in size
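Huh7 cells stably carrying Rab9 promoter–luciferase reporter, plated 1500 cells/well, compound added after 2 h and incubated 24 h at 37 °C; luciferase luminescence then read after 10 min with detection reagent.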
ELG1 repair inh – inhibitors of ELG1-dependent DNA repair in HEK293T cells; HEK293T ELG1-luciferase reporter, luminescence, 16 h; DNA damage induced by 5-fluorouridine; Potency, µM (doses to about 46.1 µM), inactives show top-dose activity change, negative = inhibition, hits mostly inhibitors; actives 2.3% (n = 330,000); also: % is scaled to controls: 0 for no effect and ±100 for the full control effect; nearly all actives have a fitted effect of over 55% in size
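HEK293T cells expressing luciferase-tagged ELG1 (2,000/well) received 5-Fluorouridine plus compound or DMSO for 16 hr at 37 °C. Luciferase was read by ONE-Glo luminescence after 30 min at room temperature.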
Active calls of the source: *; ? = inconclusive; nt = not tested or not shown; [ ] = dose if it differs, or a comment. Calls follow the shape of the dose curve; as a rule, active = well fitted curve in the direction sought with a large enough effect; inconclusive = small, poorly fitted or top-dose-only effect, or another doubt; inactive = no such curve, though single readings can be large; an effect the other way counts as inactive or inconclusive. Potency is read from the fitted curve at half-maximal effect.

SMILES	ELG1 genotox	NPC1 prom act	SMN2 splice up	FLuc modulator	Rab9 promoter act	ELG1 repair inh
Cc1noc(C)c1COc1ccccc1C(=O)N1CCN(c2cccc(C(F)(F)F)c2)CC1	-2%	-31%	nt	4%	-12%	0%
COc1ccc(NC(=S)N2CCN(c3ccc([N+](=O)[O-])cc3)CC2)cc1OC	0%	-12%	-29%	-12%	-4%	13µM*
COc1cc(/C(C)=N/Nc2ccc(C(=O)O)cc2)cc(OC)c1OC	?	?	16µM*	?	?	?
COC(=O)c1cc(NC(=O)c2ccc(-c3ccc(Cl)cc3Cl)o2)cc(C(=O)OC)c1	nt	nt	2%	3%	nt	nt
CC(Oc1ccc(C(=O)c2ccc(F)cc2)cc1)C(=O)N1CCOCC1 (stereo not given)	-1%	-7%	nt	3%	-2%	18%
CC(C)CCn1c(SCC(=O)NC2CC2)nc2cc(Cl)ccc2c1=O	0%	0%	nt	-1%	-3%	7%
COc1ccccc1NC=C1C(=O)OC(C)(C)OC1=O	0%	-4%	9%	11µM*	9%	?
Cc1cc(C(=O)Nc2ccc3c(c2)OCCO3)ccc1[N+](=O)[O-]	0.52µM*	0.71µM*	nt	0.76µM*	?	?
COc1ccccc1NC(=O)Cn1c(=O)n(Cc2nc(C)no2)c(=O)c2cc3c(cc21)OCO3	nt	nt	nt	-7%	nt	nt
CN(C)S(=O)(=O)c1cccc(C(=O)Nc2cc(Cl)ccc2O)c1	-1%	?	-13%	13µM*	?	5%
O=C1c2ccc3c4c(ccc(c24)C(=O)N1c1cccc(O)c1)C(=O)N(c1cccc(O)c1)C3=O	-14%	-34%	nt	-2%	-49%	6.5µM*
Clc1ccc2scc(CN3CCCCC3)c2c1	-1%	-1%	-3%	4%	-4%	-1%
Nc1nnc(SCC(=O)OCC(=O)c2ccccc2Br)s1	0%	0%	9%	-14%	-2%	5%
O=C(NC1=NCCS1)c1cc(-c2cccc(Br)c2)nc2ccccc12	-4%	2%	-38%	11µM*	-1%	?
COc1cccc(C(=O)Nc2nc(C)cs2)c1	16%	3.2µM*	11µM*	6.7µM*	2.5µM*	?
Cc1cc(O)c(-c2n[nH]c3c2C(c2cccc(O)c2)N(Cc2cccnc2)C3=O)cc1Cl (stereo not given)	3%	-4%	20µM*	8%	2%	?
CCCCc1ccc(NC(=O)Nc2cc(C)nn2C)cc1	9%	-3%	nt	?	-2%	4.1µM*
O=C(N/N=C\c1ccc2c(c1)OCO2)c1ccc(Cn2cc(Br)c([N+](=O)[O-])n2)o1	3%	3%	nt	6µM*	2%	-3%
Cn1cnnc1Sc1ccc(C(F)(F)F)cc1[N+](=O)[O-]	-17%	-2%	23%	-7%	-4%	8.2µM*
O=C(N/N=C/c1cccnc1)c1sc2ccccc2c1Cl	8%	0%	nt	19µM*	11%	-1%
CC(C)CN=CC1=C(O)c2ccccc2C1=O	?	1.8µM*	nt	12µM*	1µM*	?
CN(C)/C=C/C(=O)c1cnc(-c2ccccc2Cl)s1	?	2µM*	13µM*	9.5µM*	1.3µM*	?
CCOc1ccc(NC(=O)c2cnsn2)cc1	1.5µM*	1.4µM*	?	6µM*	0.56µM*	?
c1ccc(-c2ccc(-c3ccc(C4=NCCN4)cc3)o2)cc1	nt	nt	22%[9.22 µM]	nt	nt	nt
Cc1ccc(Cn2cccc(NC(=O)c3ccco3)c2=O)cc1	19%	28%	-6%	15µM*	?	?
SMILES	ELG1 genotox	NPC1 prom act	SMN2 splice up	FLuc modulator	Rab9 promoter act	ELG1 repair inh
NS(=O)(=O)c1ccc(CCNC(=O)Cc2ccc(Cl)cc2)cc1	-3%	2%	nt	-2%	-2%	-14%
CC(C)CCCNc1nc(N2CCOCC2)nc(N2CCOCC2)n1	0%	0%	-11%	0%	-2%	10µM*
CCn1cc(Br)c(C(=O)Nc2ccc(OC)cc2)n1	?	?	14µM*	15µM*	29%	?
CCC(C)NC(=O)c1nn(-c2ccc(C)cc2)nc1CO (stereo not given)	nt	nt	-5%	0%	nt	nt
CCOC(=O)c1c(C)[nH]c(C(=O)Nc2ccc3c(c2)OCO3)c1C	?	3.5µM*	nt	4.8µM*	4µM*	?
Cc1cc(C(=O)N2CCc3c([nH]c4ccccc34)C2c2cccc(Cl)c2)nn1C (stereo not given)	-11%	1%	nt	-10%	-1%	?
Cc1ccc(/C(N)=N/OC(=O)c2ccc(Cl)cc2Cl)cc1	?	3.2µM*	11µM*	1.1µM*	2.5µM*	?
Cn1nc(C(=O)NCCCN2CCCCC2)c2c1-c1ccccc1SC2	?	1%	nt	4%	1%	22%
Cc1ccc(-n2ncc3c2ncn2c(C)nnc32)cc1C	?	2.5µM*	?	5.4µM*	2µM*	?
CCN1C(=O)c2ccc(C(=O)Nc3ncc(C)s3)cc2C1=O	?	18%	13%	1.7µM*	?	?
COc1ccc(C(=O)N2CCNC(=O)C2CC(=O)Nc2cc(Cl)ccc2OC)cc1 (stereo not given)	4%	0%	nt	0%	7%	-4%
COc1c(Cl)cc(C(=O)NN)cc1Cl	?	-3%	nt	1%	3%	?
CC(C)C[C@@H](C=O)NC(=O)[C@H](CC(C)C)NC(=O)[C@H](CC(C)C)NC(=O)OCc1ccccc1	nt	nt	-69%	nt	nt	nt
O=C(Nc1cccc(C(=O)NC2CC2)c1)c1ccc(Cl)c(S(=O)(=O)N2CCOCC2)c1	-4%	0%	nt	-12%	1%	13µM*
CCOC(=O)Cn1nc(/C=C/c2ccc(C)cc2)ccc1=O	-1%	4%	0%	?	1%	17%
CC(=O)Nc1ccc(-c2cc(C(=O)O)c3ccc(C)cc3n2)cc1	9%	18%	nt	17µM*	4%	?
O=C(/C=C/c1cccc([N+](=O)[O-])c1)N1CCN(c2ccccn2)CC1	?	-6%	nt	-1%	0%	-22%
CCc1ccccc1NC(=O)COc1cccc2ccc(C)nc12	-7%	1%	-8%	1%	-1%	?
CCCCc1ccc(NC(=S)NCCc2ccc(F)cc2)cc1	3%	0%	4%	-8%	-4%	-4%
O=C(NC1CCCCCCC1)NC1CCCCC1	?	3.5µM*	?	17µM*	4µM*	?
CCOC(=O)Cn1nnc(-c2cccc(OC)c2)n1	6%	-1%	-6%	11µM*	5%	20%
COc1ccc(N(CC(=O)NCCC2=CCCCC2)S(=O)(=O)c2ccc(C)cc2)cc1OC	0%	1%	-4%	2%	-1%	15µM*
COc1ccc(/C(C)=N/Nc2ccc(C(=O)O)cc2)cc1OC	?	0.63µM*	?	6.7µM*	1.3µM*	?
COc1ccc(/C=C2\SC(=O)N(CCC(=O)N(C)C3CCS(=O)(=O)C3)C2=O)cc1 (stereo not given)	17%	28%	nt	11µM*	26%	?
O=C(N[C@@H]1CCC(=O)N(CC[C@H](Sc2ccc(Br)cc2)c2ccccc2)CC1)OCc1ccccc1	-3%	0%	nt	7%	-2%	?
O=C(/C=C\Nc1ccc2c(c1)OCO2)c1ccc(Cl)s1	0.82µM*	0.4µM*	3.5µM*	0.24µM*	0.32µM*	?
